Assay outcomes (PubChem)
An excerpt weighted towards active compounds, which were near 4.5% of everything screened.
CSC inhib: cancer stem cell inhibition; cancer stem cell-like cells viability, luminescence; inhibition, % at 7.5 µM; actives 1.1% (n = 300,000); in the data active means inhibition above about 75%; inconclusive means no clear call, values can overlap the other calls; tested in HMLE shEcad cells
Jurkat NFkB inh: lowers PMA/ionomycin-induced NF-kB signal in Jurkat cells. actives 0.53% (n = 330,000). inhibition, % at 4 µM. PMA/ionomycin-induced NF-kB luciferase reporter, luminescence; in the data active means inhibition above about 50%
Mdm2 MdmX PPI: disrupts the human Mdm2-MdmX interaction. SaOS-2 split-luciferase Mdm2/MdmX complementation, luminescence. inhibition, % at 8 µM. actives 3% (n = 330,000). AID 485346;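 active means inhibition of at least 50% at 8 µM in the primary screen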
Target sequence (O15151 whole entry, looked up): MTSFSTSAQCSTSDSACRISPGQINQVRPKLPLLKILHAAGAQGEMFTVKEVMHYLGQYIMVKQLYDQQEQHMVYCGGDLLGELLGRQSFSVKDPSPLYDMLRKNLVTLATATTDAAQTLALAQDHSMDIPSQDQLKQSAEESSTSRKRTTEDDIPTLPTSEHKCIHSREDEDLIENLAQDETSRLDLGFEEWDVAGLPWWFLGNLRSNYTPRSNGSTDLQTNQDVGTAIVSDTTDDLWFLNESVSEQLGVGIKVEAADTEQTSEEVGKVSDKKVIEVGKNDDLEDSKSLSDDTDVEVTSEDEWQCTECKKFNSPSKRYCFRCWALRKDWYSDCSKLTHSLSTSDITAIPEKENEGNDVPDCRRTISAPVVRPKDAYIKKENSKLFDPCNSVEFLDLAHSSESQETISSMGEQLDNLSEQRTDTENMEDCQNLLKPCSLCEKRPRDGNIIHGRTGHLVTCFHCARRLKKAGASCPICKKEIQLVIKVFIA
Target sequence (Q00987 whole entry, looked up): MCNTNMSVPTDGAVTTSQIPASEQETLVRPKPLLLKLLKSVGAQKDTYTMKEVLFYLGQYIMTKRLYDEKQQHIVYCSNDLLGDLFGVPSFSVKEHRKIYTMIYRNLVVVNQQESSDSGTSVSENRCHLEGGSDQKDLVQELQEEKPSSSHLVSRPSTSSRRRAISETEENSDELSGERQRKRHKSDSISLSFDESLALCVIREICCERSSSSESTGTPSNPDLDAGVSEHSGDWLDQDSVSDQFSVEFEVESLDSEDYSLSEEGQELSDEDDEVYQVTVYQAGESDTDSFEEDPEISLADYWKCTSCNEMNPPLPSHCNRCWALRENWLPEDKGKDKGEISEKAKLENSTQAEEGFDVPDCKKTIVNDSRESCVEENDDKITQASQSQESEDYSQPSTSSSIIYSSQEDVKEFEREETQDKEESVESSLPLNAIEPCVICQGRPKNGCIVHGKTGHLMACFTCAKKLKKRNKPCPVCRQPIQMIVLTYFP
Gli-Sufu antag: antagonists of Gli-Sufu signaling. Sufu-KO-LIGHT fibroblasts, Gli luciferase reporter luminescence. inhibition, % at 5 µM. actives 0.74% (n = 340,000);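 active means inhibition above about 55%, limit read from the data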;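 further: 0% = DMSO-treated cells and 100% = wells with medium but no cells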
697 NFkB inh: inhibitors of the PMA/ionomycin-induced NF-kB reporter in 697 B cells | inhibition, % at 4 µM | actives 0.33% (n = 330,000) | 697 B-cell NF-kB luciferase reporter, 16 h | AID 435022; in the data active means inhibition above about 35%
aSyn 5UTR inh: 5' untranslated region of α-synuclein, MLPCN primary screen; alpha-synuclein 5'UTR reporter, inhibitor activity; inhibition, % (tested at 7.5 µM); actives 0.82% (n = 300,000); AID 1813; in the data active means inhibition above about 60%; inconclusive means no clear call, values can overlap the other calls;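 further: H4 neuroglioblastoma cells stably carrying SNCA 5'UTR luciferase fusion; 0% = DMSO wells and 100% = positive control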
Jurkat NFkB conf: lowers PMA/ionomycin-induced NF-kB signal in Jurkat cells. shares compounds with Jurkat NFkB inh. Jurkat NF-kB luciferase, 16 h. inhibition, % at 4 µM. actives 27% (n = 2,700);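 active means inhibition reaching about 45% at 4 µM in either replicate, limit read from the data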;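 further: plate controls were PMA/ionomycin stimulated DMSO wells for no effect and unstimulated DMSO wells for full effect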
697 NFkB conf: inhibitors of the PMA/ionomycin-induced NF-kB reporter in 697 B cells, retest | shares compounds with 697 NFkB inh | 697 B-cell NF-kB luciferase, 16 h | inhibition, % at 4 µM | actives 35% (n = 2,000); in the data active means inhibition mostly above about 28%, no sharp cut-off; inactive means mostly below about 22%
Mdm2 MdmX conf: confirmation of human Mdm2/MdmX interaction inhibitors | Mdm2-MdmX binding, luminescent assay | shares compounds with Mdm2 MdmX PPI | inhibition, % at 8 µM | actives 55% (n = 10,000); in the data active means inhibition above about 40%
Full FLuc ctr: inhibits full-length luciferase, flagging false Mdm2/MdmX hits. shares compounds with Mdm2 MdmX PPI. SaOS-2 full-length luciferase counterscreen, luminescence. inhibition, % at 8 µM. actives 77% (n = 6,200);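 active means mean inhibition at 8 µM reaching about 37%, which flags the compound as non-specific, limit read from the data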;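 further: p53-null SaOS-2 cells with luciferase driven by a doxycycline-inducible promoter; compound on cells about two nights before reading with doxycycline added after day one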
The depositor's hits bear a star.

What do the screens show for `CN1/C(=C\C=[N+](C)c2ccccc2)C(C)(C)c2ccccc21`?
CSC inhib: 30; Jurkat NFkB inh: 74*; Mdm2 MdmX PPI: 70*; Gli-Sufu antag: 85*; 697 NFkB inh: 83*; aSyn 5UTR inh: 16; Jurkat NFkB conf: 66*; 697 NFkB conf: 57*; Mdm2 MdmX conf: 40*; Full FLuc ctr: 64*

What do the screens show for `COc1ccc(N=C2S/C(=C\c3ccc(N4CCOCC4)o3)C(=O)N2CCc2c[nH]c3ccccc23)cc1`?
CSC inhib: -2; Jurkat NFkB inh: 100*; Mdm2 MdmX PPI: 95*; 697 NFkB inh: -38; aSyn 5UTR inh: -113; Jurkat NFkB conf: 39; Mdm2 MdmX conf: 99*; Full FLuc ctr: 2

Results for CCN=c1scc(-c2ccccc2)n1/N=C/c1ccccn1 ?
CSC inhib: 29; Jurkat NFkB inh: -199; Mdm2 MdmX PPI: 85*; Gli-Sufu antag: -68; 697 NFkB inh: inactive; aSyn 5UTR inh: 26; Jurkat NFkB conf: -116; 697 NFkB conf: inactive; Mdm2 MdmX conf: 66*; Full FLuc ctr: 127*

Results for Cc1cc(/C=C2\Sc3ccccc3N2C)cc(C)[n+]1CC1CCCO1 (stereo not drawn) ?
Jurkat NFkB inh: 97*; Mdm2 MdmX PPI: 87*; Gli-Sufu antag: 88*; 697 NFkB inh: 36*; Jurkat NFkB conf: 41; 697 NFkB conf: 0; Mdm2 MdmX conf: 90*; Full FLuc ctr: 21

How did CCOc1ccc(N/C(N)=N/c2nc(CSc3nnc(C)s3)cc(=O)[nH]2)cc1 do in these assays?
CSC inhib: inconclusive; Jurkat NFkB inh: 74*; Mdm2 MdmX PPI: 67*; Gli-Sufu antag: 41; 697 NFkB inh: 1; aSyn 5UTR inh: 84*; Jurkat NFkB conf: 50*; Mdm2 MdmX conf: 56*; Full FLuc ctr: 81*

How did NS(=O)(=O)c1ccc(Sc2nc3ccccc3s2)c([N+](=O)[O-])c1 do in these assays?
CSC inhib: 42; Jurkat NFkB inh: 98*; Mdm2 MdmX PPI: 79*; Gli-Sufu antag: 14; 697 NFkB inh: -30; aSyn 5UTR inh: 67*; Jurkat NFkB conf: 89*; Mdm2 MdmX conf: 82*; Full FLuc ctr: 56*

What do the screens show for `O=C(Nc1ccc(SC(F)(F)F)cc1)c1ccccn1`?
CSC inhib: 3; Jurkat NFkB inh: -180; Mdm2 MdmX PPI: -213; Gli-Sufu antag: -94; 697 NFkB inh: -263; aSyn 5UTR inh: 11; Jurkat NFkB conf: -129; 697 NFkB conf: -346

Results for Nc1ccc2nc(-c3ccccc3)sc2c1 ?
CSC inhib: 29; Jurkat NFkB inh: -113; Mdm2 MdmX PPI: -31; Gli-Sufu antag: -112; 697 NFkB inh: -344; aSyn 5UTR inh: 47; 697 NFkB conf: -179

How did CCN(CC)c1ccc(C(=O)Nc2cccc(F)c2)cc1 do in these assays?
CSC inhib: -5; Jurkat NFkB inh: -221; Mdm2 MdmX PPI: -201; Gli-Sufu antag: 16; 697 NFkB inh: -293; aSyn 5UTR inh: -77; Jurkat NFkB conf: -144; 697 NFkB conf: -294

How did CCOc1ccc(NC(=S)N2CCCN(Cc3cc(C)ccc3C)C2)cc1 do in these assays?
CSC inhib: 7; Jurkat NFkB inh: -1; Mdm2 MdmX PPI: -9; Gli-Sufu antag: 3; 697 NFkB inh: 8; aSyn 5UTR inh: 15

What do the screens show for `Cc1cc(C(=O)COC(=O)c2n[nH]c3ccccc23)c(C)n1C`?
CSC inhib: -10; Jurkat NFkB inh: -133; Mdm2 MdmX PPI: -40; Gli-Sufu antag: -88; 697 NFkB inh: -138; aSyn 5UTR inh: 29

How did Cc1nc2ccccn2c1C(=O)/C=C/c1cccc([N+](=O)[O-])c1 do in these assays?
CSC inhib: 88*; Jurkat NFkB inh: 51*; Mdm2 MdmX PPI: 99*; Gli-Sufu antag: -5; 697 NFkB inh: 40*; aSyn 5UTR inh: 1; Jurkat NFkB conf: 19; 697 NFkB conf: 41*; Mdm2 MdmX conf: 97*; Full FLuc ctr: 28

What do the screens show for `Cn1c(SC2=CS(=O)(=O)c3ccccc32)nc2ccccc21`?
CSC inhib: 46; Jurkat NFkB inh: 74*; Mdm2 MdmX PPI: 70*; Gli-Sufu antag: 10; 697 NFkB inh: -88; aSyn 5UTR inh: -29; Jurkat NFkB conf: 39; Mdm2 MdmX conf: 53*; Full FLuc ctr: 3

How did CCc1ccc2oc(-c3ccc(NC(C)=O)cc3)nc2c1 do in these assays?
CSC inhib: 8; Jurkat NFkB inh: -219; Mdm2 MdmX PPI: -216; Gli-Sufu antag: -130; 697 NFkB inh: -309; aSyn 5UTR inh: -9; Jurkat NFkB conf: -143; 697 NFkB conf: -334

Results for CCN(CC)c1ccc(S(=O)(=O)N2CCCCC2)cc1NC(=O)CN1C(=O)NC2(CCCC2)C1=O ?
CSC inhib: -8; Jurkat NFkB inh: 12; Mdm2 MdmX PPI: -15; Gli-Sufu antag: -4; 697 NFkB inh: -18; aSyn 5UTR inh: 19

Results for CN[C@H]1CCc2cc(OC)c(OC)c(OC)c2-c2ccc(OC)c(=O)cc21 ?
CSC inhib: 46; Jurkat NFkB inh: 72*; Mdm2 MdmX PPI: 68*; Gli-Sufu antag: 45; 697 NFkB inh: -330; aSyn 5UTR inh: 90*; Jurkat NFkB conf: 66*; 697 NFkB conf: -210; Mdm2 MdmX conf: 56*; Full FLuc ctr: 104*

What do the screens show for `COc1ccc2c(c1OC)C(=O)N1c3ccccc3C(=O)N(c3ccccc3)C21` (stereo not drawn)?
CSC inhib: 16; Jurkat NFkB inh: 54*; Mdm2 MdmX PPI: 65*; Gli-Sufu antag: 2; 697 NFkB inh: 28; aSyn 5UTR inh: 34; Jurkat NFkB conf: 6; Mdm2 MdmX conf: 62*; Full FLuc ctr: 69*

How did COc1ccccc1NC(=O)c1cnc(Nc2ccccc2OC)c2ccccc12 do in these assays?
CSC inhib: 66; Jurkat NFkB inh: 59*; Mdm2 MdmX PPI: 52*; Gli-Sufu antag: 0; 697 NFkB inh: -56; aSyn 5UTR inh: 101*; Jurkat NFkB conf: 41; Mdm2 MdmX conf: 58*; Full FLuc ctr: 66*

How did CCCCCOC(=O)c1[nH]c2c(c1C)C(=O)CC(c1ccco1)C2 (stereo not drawn) do in these assays?
CSC inhib: 73; Jurkat NFkB inh: 67*; Mdm2 MdmX PPI: 65*; Gli-Sufu antag: 69*; 697 NFkB inh: -322; aSyn 5UTR inh: 54; Jurkat NFkB conf: 49*; 697 NFkB conf: 7; Mdm2 MdmX conf: 52*; Full FLuc ctr: 89*

Results for CC1=C/C(=N\OS(=O)(=O)c2ccccc2)C(C)=CC1=O ?
CSC inhib: 118*; Jurkat NFkB inh: 51*; Mdm2 MdmX PPI: 96*; Gli-Sufu antag: 3; 697 NFkB inh: -13; Jurkat NFkB conf: 28; Mdm2 MdmX conf: 84*; Full FLuc ctr: 53*

How did CCCN(C(=O)CSc1ncccn1)C1CCS(=O)(=O)C1 (stereo not drawn) do in these assays?
CSC inhib: -13; Jurkat NFkB inh: 10; Mdm2 MdmX PPI: -8; Gli-Sufu antag: -1; 697 NFkB inh: 16
